Source: PubChem BioAssay (The Scripps Research Institute Molecular Screening Center)
Only some compounds are listed: those with a hit (about 0.9% of all), similar ones and a draw of the others.
SRC3 TRFRET art – TR-FRET detection interference compounds, artefact control for PPARgamma SRC-3 recruitment agonists, biochemical, TR-FRET ratio; TR-FRET artefact counter-screen, PPARgamma/SRC-3 format; hits give high values; AID 1048, 2008; TR-FRET ratio at 8 µM; 0.39% of 99,000 active
TR-FRET SRC-2 ct – TR-FRET signal artefacts, primary screen, artefact control for PPARgamma SRC-2 agonist project, biochemical | TR-FRET artefact counter-screen; hits give high values | TR-FRET ratio at 8 µM | 0.4% of 200,000 active
SRC1 TRFRET art – TR-FRET detection interference compounds, primary screen, artefact control for PPARgamma SRC-1 recruitment agonists, biochemical, TR-FRET emission ratio; TR-FRET detection artefact counter-screen; hits give high values; TR-FRET ratio at 8 µM; 0.34% of 99,000 active; AID 1051, 2008; in the data active = TR-FRET ratio above about 2300
PPARg SRC3 recr – PPARgamma agonists recruiting SRC-3 coactivator, primary screen, biochemical. 0.26% of 200,000 active. biochemical PPARgamma/SRC-3 coactivator recruitment assay. activation, % at 8 µM; in the data active = activation above about 23%
Target sequence (P37231 whole entry, looked up): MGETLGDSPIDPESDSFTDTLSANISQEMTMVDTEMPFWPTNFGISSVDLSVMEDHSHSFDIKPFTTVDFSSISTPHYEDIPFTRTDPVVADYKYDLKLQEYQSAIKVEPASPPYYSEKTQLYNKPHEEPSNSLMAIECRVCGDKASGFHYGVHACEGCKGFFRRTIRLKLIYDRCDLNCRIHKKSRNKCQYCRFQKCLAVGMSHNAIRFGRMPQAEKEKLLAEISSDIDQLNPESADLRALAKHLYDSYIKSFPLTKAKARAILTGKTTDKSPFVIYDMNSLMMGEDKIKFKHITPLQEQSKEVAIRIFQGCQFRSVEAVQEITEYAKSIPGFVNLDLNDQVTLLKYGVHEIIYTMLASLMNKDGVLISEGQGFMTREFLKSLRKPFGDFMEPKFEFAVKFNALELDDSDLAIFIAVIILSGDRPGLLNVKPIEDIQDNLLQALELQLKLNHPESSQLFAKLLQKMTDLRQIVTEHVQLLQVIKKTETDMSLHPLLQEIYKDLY
PPARg SRC-1 ag – PPARgamma agonists recruiting SRC-1 coactivator, primary screen, biochemical; PPARgamma-SRC-1 coactivator recruitment biochemical assay; 0.41% of 200,000 active; Peroxisome proliferator-activated receptor gamma (Homo sapiens), P37231; AID 631, 2007; activation, % at 8 µM; in the data active = activation above about 19%
PPARg SRC2 recr – agonists of PPARg-SRC-2 recruitment, primary screen, biochemical, HTS; Peroxisome proliferator-activated receptor gamma (Homo sapiens), P37231; PPARgamma LBD-SRC-2 recruitment; activation, % at 8 µM; AID 1032, 2008; 0.34% of 200,000 active; in the data active = activation above about 22%
A number is an active result; – = inactive; · = no result given. Rule as the data show it, unless noted: active = TR-FRET ratio above about 2000; inactive = the rest.

SMILES	SRC3 TRFRET art	TR-FRET SRC-2 ct	SRC1 TRFRET art	PPARg SRC3 recr	PPARg SRC-1 ag	PPARg SRC2 recr
COc1ccccc1NC(=O)Nc1ccc(F)c(F)c1	–	–	–	–	–	–
Cc1ccc2cc(C#N)c(SCC(=O)NNC(=O)Cc3ccccc3)nc2c1	–	–	–	–	–	–
COCCn1c(-c2ccc(-c3ccc([N+](=O)[O-])cc3Br)o2)nc2c1c(=O)[nH]c(=O)n2CC(C)C	–	–	–	–	–	–
CC(=O)c1sc(Nc2ccc(C)cc2)nc1C	–	–	–	–	–	–
O=C(O)C1=C[C@@H](c2csc3ccccc23)C[C@@H](OCc2ccc(CO)cc2)O1	–	–	–	–	–	–
Cc1ccc(S(=O)(=O)NCc2ccc3c(c2)cc(C)n3C)cc1	·	2007	·	–	–	–
COc1ccc(C2=NN(C(=O)CSc3nc4ccccc4s3)C(c3ccc(OC)cc3)C2)cc1 (stereo not drawn)	–	–	–	–	–	–
Cc1ccc(Cn2cc(SCC(=O)Nc3nccs3)c3ccccc32)cc1	·	2880	·	–	–	–
CC(=O)Nc1ccc(C(=O)Nc2nc(-c3ccccn3)cs2)cc1	–	1977	–	–	–	–
Cc1ccc2oc(=O)cc(CN3CCC(C)CC3)c2c1	·	–	·	–	–	23
CC(C)C(=O)NC(=S)Nc1ccc(S(=O)(=O)Nc2nccs2)cc1	–	–	2318	–	–	–
O=C(NCCCN1CCCC1=O)c1ccc(Cl)c(Cl)c1	–	–	–	–	–	–
CCOc1ccc(/C=N/O)cc1	·	–	·	–	–	–
c1ccc2[nH]c3cc4ncnc4cc3nc2c1	–	–	–	–	22	–
CCOC(=O)c1c(NC(=O)C2=C(C)NC(=S)NC2c2ccc(C)cc2)sc(C)c1C (stereo not drawn)	–	–	2914	–	–	–
O=C(Nc1nc(-c2cccs2)cs1)c1ccc(S(=O)(=O)N2CCCC2)cc1	·	2064	·	–	–	–
CCOC(=O)C1CCN(C(=O)Cc2c(C(=O)O)n(C)c3ccccc23)CC1	·	–	·	–	–	–
O=C(Nc1ccc(F)cc1F)c1csc(-c2cccs2)n1	–	2010	–	–	–	–
CC(=O)N/C(=C/c1ccc([N+](=O)[O-])cc1)C(=O)O	–	–	–	–	–	–
O=C(CN1C(=O)c2ccccc2C1=O)Nc1ccc(-c2nc3ccccc3o2)cc1	·	–	·	–	–	–
CCCn1c(C)cs/c1=N\C(=S)Nc1ccccc1	2212	–	–	–	–	–
CCC(=O)Nc1ccc(/C(C)=N/NC(=O)c2c(-c3ccccc3Cl)noc2C)cc1	–	–	–	–	–	–
CCOC(=O)c1c(C)[nH]c(C(=O)COC(=O)CNC(=O)C2CCCCC2)c1C	·	–	·	28.8	–	–
CCn1c(SCC(=O)O)nnc1C1CCCCC1	·	–	·	29	–	–
O=C(c1ccco1)c1coc2c1cc(O)c1ccccc12	–	–	–	–	–	–
SMILES	SRC3 TRFRET art	TR-FRET SRC-2 ct	SRC1 TRFRET art	PPARg SRC3 recr	PPARg SRC-1 ag	PPARg SRC2 recr
Cc1ccc(S(=O)(=O)NCCn2c(C)cc3ccccc32)cc1	·	2803	·	–	–	–
CCOC(=O)c1sc(NC(=O)CSc2nnnn2-c2ccc(C)c(C)c2)nc1C	·	4861	·	–	–	155.9
COc1ccc2c(c1)oc(=O)c1ccccc12	–	–	–	–	–	–
Cc1cccc(C)c1NC(=O)CNC(=O)CCC(=O)c1cccs1	–	–	–	–	–	–
CC1=NN(C(=O)Cn2ccc([N+](=O)[O-])n2)C(O)(C(F)(F)F)C1 (stereo not drawn)	–	–	–	–	–	23.4
CC(C)C1CC(C(F)(F)F)n2nc(C(=O)O)cc2N1 (stereo not drawn)	–	2157	–	–	–	–
Nc1nc2ccc(N3CCOCC3)cc2s1	·	–	·	–	25	–
